Assay [1] has as its target Death-associated protein kinase 1 (Homo sapiens) (UniProt P53355). Particulars: at 1 µM.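 Further: each value is a mean inhibition figure.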
Assay [2] concerns the target T1, Serine/threonine-protein kinase DCLK2 (Homo sapiens) (UniProt Q8N568).
T1 sequence (whole entry): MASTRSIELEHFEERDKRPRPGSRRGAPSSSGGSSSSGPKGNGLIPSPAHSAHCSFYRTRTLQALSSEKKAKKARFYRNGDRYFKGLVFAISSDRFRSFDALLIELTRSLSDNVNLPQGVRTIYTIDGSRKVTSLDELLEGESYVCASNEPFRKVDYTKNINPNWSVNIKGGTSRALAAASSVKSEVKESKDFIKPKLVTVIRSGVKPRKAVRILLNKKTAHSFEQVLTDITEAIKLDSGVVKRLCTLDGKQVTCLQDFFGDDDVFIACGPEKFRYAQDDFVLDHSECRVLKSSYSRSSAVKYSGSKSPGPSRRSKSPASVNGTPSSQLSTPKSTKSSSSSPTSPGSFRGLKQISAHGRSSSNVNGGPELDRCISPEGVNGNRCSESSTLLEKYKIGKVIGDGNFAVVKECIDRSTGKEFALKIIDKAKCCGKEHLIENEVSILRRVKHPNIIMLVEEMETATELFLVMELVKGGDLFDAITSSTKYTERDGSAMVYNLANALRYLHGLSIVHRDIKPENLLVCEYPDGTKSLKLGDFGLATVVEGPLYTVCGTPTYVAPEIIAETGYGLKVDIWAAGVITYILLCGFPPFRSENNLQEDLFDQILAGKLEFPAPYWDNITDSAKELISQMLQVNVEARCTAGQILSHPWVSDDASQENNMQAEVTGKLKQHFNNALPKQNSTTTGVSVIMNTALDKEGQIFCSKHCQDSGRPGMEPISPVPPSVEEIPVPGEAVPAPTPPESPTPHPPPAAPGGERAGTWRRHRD
To be noted: at 0.1 µM.

Assay [3] deals with T1, Serine/threonine-protein kinase DCLK2 (Homo sapiens). Particulars: at 1 µM.
The target of assay [4] is MAP kinase-activated protein kinase 2 (Homo sapiens) (UniProt P49137). To be noted: at 0.1 µM.
Assay [5] has the same target. Particulars: at 1 µM.
For assay [6], the target named is MAP kinase-activated protein kinase 3 (Homo sapiens) (UniProt Q16644). Particulars: at 0.1 µM.
For assay [7] the target is unchanged. Particulars: at 1 µM.
The target of assay [8] is Serine/threonine-protein kinase MARK1 (Homo sapiens) (UniProt Q9P0L2). Particulars: at 0.1 µM.
For assay [9] the target is unchanged. Particulars: at 1 µM.
Assay [10] has as its target MAP/microtubule affinity-regulating kinase 3 (Homo sapiens) (UniProt P27448). To be noted: at 0.1 µM.
Assay [11] has the same target. Particulars: at 1 µM.
Assay [12] concerns the target T2, MAP/microtubule affinity-regulating kinase 4 (Homo sapiens) (UniProt Q96L34).
T2 sequence (whole entry): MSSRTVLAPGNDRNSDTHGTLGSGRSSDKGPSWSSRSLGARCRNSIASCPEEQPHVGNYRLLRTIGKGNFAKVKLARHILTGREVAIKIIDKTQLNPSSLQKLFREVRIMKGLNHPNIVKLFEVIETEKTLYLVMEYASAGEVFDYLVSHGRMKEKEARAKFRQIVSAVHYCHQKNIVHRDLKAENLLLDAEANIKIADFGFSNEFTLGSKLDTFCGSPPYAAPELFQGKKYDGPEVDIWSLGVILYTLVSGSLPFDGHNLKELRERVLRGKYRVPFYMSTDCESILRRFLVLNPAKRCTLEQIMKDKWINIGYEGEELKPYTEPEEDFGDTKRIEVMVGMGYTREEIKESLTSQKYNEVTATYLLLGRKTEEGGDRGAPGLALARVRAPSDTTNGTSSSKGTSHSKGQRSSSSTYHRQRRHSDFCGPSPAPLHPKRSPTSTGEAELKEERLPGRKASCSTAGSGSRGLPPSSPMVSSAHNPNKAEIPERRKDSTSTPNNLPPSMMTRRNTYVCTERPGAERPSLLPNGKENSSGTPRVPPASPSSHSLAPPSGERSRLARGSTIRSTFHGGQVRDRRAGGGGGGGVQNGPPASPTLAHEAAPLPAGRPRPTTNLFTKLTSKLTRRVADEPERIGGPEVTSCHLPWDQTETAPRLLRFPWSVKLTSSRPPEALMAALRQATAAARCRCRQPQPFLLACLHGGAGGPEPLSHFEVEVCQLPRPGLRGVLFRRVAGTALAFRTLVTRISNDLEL
Particulars: at 0.1 µM.

Assay [13] has as its target T2, MAP/microtubule affinity-regulating kinase 4 (Homo sapiens). Particulars: at 1 µM.
The target of assay [14] is Maternal embryonic leucine zipper kinase (Homo sapiens) (UniProt Q14680). To be noted: at 0.1 µM.
Assay [15] has the same target. Particulars: at 1 µM.
The target of assay [16] is MAP kinase-interacting serine/threonine-protein kinase 1 (Homo sapiens) (UniProt Q9BUB5). To be noted: at 0.1 µM.
Assay [17] has the same target. To be noted: at 1 µM.
The target of assay [18] is MAP kinase-interacting serine/threonine-protein kinase 2 (Homo sapiens) (UniProt Q9HBH9). Particulars: at 0.1 µM.
For assay [19] the target is unchanged. Particulars: at 1 µM.
The target of assay [20] is Serine/threonine-protein kinase MARK2 (Homo sapiens) (UniProt Q7KZI7). Particulars: at 0.1 µM.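 Further: mean percent inhibition of PAR-1Balpha kinase activity, reported from the GSK PKIS screen.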
Sequence of Serine/threonine-protein kinase MARK2 (Homo sapiens) (Q7KZI7 whole entry): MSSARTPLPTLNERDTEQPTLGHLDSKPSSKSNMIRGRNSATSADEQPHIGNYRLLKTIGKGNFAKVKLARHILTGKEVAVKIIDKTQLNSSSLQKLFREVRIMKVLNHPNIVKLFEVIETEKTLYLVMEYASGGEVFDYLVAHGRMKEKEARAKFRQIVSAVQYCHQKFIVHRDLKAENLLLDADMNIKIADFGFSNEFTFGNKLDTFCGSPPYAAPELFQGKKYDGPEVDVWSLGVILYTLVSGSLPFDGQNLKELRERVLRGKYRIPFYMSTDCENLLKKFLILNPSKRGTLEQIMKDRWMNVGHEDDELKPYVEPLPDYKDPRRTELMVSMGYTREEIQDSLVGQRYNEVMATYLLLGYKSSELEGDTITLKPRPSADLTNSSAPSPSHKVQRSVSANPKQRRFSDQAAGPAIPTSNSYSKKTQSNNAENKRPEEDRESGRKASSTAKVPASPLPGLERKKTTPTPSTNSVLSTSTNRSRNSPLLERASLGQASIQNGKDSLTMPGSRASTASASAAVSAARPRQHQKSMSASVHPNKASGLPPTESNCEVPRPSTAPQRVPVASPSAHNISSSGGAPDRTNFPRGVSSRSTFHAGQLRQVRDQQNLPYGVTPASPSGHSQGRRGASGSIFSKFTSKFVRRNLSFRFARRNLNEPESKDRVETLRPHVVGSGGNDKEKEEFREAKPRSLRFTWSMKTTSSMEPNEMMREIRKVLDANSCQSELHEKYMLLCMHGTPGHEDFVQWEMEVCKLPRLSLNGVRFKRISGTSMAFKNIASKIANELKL

Sequence of Death-associated protein kinase 1 (Homo sapiens) (P53355 whole entry, looked up): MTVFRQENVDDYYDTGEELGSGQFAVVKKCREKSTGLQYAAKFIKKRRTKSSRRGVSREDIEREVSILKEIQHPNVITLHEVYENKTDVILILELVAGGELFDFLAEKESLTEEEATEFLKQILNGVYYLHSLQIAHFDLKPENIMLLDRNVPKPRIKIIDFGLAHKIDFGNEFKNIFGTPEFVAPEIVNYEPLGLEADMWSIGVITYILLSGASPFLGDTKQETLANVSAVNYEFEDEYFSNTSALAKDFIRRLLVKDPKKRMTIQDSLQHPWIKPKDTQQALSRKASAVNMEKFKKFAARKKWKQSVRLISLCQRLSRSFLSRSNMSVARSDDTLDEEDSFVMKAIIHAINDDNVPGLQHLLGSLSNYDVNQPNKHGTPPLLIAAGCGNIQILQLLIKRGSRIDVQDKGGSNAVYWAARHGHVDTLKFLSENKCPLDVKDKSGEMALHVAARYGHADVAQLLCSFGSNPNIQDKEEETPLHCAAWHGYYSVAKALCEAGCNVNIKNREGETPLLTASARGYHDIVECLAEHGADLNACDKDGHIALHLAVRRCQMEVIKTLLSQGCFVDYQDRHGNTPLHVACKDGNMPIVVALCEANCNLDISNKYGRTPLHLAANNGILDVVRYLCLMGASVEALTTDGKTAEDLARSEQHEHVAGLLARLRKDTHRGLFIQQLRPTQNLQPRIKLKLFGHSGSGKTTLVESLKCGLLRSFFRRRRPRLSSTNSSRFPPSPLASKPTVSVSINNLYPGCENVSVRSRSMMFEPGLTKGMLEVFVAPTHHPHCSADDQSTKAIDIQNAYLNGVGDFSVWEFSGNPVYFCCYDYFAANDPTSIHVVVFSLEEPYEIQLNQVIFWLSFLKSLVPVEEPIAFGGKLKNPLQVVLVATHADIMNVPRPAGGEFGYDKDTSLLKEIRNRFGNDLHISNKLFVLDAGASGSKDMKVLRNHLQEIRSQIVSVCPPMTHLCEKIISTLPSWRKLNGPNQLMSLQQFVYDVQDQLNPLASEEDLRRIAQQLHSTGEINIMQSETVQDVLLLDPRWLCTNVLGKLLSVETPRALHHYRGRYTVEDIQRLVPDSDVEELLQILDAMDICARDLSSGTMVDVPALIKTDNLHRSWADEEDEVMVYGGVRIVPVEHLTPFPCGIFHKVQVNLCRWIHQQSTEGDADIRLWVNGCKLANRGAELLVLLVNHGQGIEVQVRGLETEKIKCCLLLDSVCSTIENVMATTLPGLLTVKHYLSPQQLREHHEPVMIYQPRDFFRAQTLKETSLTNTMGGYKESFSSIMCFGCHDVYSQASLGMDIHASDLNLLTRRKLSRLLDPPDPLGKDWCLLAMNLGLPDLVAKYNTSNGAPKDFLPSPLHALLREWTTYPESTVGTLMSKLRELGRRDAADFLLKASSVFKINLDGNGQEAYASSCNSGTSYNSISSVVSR
Sequence of MAP/microtubule affinity-regulating kinase 3 (Homo sapiens) (P27448 whole entry, looked up): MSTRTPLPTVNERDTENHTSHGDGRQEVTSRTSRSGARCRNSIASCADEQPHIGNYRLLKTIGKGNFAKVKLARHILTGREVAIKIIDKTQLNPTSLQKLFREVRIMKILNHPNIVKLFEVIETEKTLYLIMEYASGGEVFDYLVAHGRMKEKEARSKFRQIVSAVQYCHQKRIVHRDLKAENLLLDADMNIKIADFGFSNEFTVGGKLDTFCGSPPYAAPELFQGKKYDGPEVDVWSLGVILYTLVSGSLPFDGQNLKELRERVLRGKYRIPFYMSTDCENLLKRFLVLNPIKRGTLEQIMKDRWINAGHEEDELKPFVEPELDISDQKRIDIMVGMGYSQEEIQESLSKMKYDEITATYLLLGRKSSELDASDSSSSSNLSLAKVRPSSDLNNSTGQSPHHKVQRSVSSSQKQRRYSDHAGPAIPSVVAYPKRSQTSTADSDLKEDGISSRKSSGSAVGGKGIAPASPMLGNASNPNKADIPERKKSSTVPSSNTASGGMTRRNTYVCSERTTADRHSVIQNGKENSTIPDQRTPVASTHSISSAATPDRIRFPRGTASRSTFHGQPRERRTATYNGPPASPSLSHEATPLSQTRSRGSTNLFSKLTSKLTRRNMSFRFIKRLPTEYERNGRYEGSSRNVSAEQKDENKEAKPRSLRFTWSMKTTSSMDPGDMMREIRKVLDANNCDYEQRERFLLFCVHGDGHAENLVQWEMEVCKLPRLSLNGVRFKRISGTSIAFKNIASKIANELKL
Sequence of MAP kinase-activated protein kinase 2 (Homo sapiens) (P49137 whole entry, looked up): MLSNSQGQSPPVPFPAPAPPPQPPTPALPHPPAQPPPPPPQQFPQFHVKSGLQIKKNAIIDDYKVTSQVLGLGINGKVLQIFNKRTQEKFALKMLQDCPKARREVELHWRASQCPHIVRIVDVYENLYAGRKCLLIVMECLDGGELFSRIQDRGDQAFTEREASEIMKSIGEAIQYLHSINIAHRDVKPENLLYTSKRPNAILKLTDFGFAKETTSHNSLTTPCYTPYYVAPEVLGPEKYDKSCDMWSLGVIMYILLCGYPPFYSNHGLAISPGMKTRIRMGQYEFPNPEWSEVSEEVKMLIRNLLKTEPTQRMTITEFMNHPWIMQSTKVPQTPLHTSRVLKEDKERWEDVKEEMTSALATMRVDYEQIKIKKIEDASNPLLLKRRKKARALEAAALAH
Sequence of Maternal embryonic leucine zipper kinase (Homo sapiens) (Q14680 whole entry, looked up): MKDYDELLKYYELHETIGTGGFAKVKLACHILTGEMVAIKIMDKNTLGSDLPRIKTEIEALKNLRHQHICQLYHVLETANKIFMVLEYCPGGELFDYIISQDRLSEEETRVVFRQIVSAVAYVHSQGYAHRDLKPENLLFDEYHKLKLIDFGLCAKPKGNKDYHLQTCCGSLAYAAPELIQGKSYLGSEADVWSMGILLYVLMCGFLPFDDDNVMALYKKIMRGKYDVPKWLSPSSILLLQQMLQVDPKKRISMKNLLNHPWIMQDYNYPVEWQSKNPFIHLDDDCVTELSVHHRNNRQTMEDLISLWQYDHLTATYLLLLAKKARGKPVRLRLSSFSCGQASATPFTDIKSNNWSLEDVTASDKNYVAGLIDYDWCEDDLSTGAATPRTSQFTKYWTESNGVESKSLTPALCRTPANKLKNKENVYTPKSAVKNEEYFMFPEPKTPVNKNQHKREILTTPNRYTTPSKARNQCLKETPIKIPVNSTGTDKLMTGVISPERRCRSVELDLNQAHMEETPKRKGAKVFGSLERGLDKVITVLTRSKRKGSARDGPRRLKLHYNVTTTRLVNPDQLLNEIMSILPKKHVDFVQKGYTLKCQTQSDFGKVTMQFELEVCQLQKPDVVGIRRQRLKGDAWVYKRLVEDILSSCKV
Sequence of MAP kinase-interacting serine/threonine-protein kinase 1 (Homo sapiens) (Q9BUB5 whole entry, looked up): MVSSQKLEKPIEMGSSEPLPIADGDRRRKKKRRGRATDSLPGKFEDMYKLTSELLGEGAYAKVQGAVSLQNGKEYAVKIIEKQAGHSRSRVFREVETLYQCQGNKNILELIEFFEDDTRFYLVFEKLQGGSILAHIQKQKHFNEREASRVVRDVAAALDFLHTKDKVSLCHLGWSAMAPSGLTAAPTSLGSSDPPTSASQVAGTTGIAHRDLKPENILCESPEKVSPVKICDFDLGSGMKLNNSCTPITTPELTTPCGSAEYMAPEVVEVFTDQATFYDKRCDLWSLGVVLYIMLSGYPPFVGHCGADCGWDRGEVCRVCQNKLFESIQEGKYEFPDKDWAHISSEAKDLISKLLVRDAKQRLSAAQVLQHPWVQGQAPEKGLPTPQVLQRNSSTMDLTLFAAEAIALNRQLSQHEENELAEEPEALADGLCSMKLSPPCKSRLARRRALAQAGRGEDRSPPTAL
Sequence of MAP kinase-interacting serine/threonine-protein kinase 2 (Homo sapiens) (Q9HBH9 whole entry, looked up): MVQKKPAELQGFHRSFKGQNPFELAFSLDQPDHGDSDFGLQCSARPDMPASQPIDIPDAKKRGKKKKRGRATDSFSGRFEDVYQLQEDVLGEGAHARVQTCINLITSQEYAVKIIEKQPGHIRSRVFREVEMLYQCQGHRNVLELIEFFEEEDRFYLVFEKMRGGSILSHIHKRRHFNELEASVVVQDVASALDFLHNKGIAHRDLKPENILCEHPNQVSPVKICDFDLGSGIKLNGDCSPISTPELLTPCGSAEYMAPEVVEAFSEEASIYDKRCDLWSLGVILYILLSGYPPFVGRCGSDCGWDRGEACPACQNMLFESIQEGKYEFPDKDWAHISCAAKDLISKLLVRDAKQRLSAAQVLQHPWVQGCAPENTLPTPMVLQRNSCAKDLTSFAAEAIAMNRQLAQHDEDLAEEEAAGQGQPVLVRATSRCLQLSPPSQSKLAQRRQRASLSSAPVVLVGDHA

Take `O=C(Nc1n[nH]c2cc(-c3ccc(F)cc3)ccc12)C1CC1`: the inhibition in [1] was found to be 9.97%; in [2], 1.56%; in assay [3] it was 0.81%; in [4], 4.23%; in assay [5] it was 4.01%; in assay [6], 9.47%. For the same molecule, the inhibition in assay [7] is 8.99%; in [8] it was 3.81%; in assay [9], 5.7%; in assay [10], 2.03%; in assay [11], 4.76%; in assay [12], 2%. Also, the inhibition was 3.26% in [13]; 4.84% in assay [14]; 8.01% in assay [15]; 4.85% in assay [16]; 25.8% in assay [17]; 1.37% in assay [18]. The results for the inhibition in assay [19] and in [20] were 7.23% and 1.15%, respectively.
Regarding `COC(=O)Nc1nc2ccc(Oc3ccc(NC(=O)Nc4cccc(Cl)c4)cc3)cc2[nH]1`, the inhibition was -0.2% in [1]; -0.66% in [2]; 0.75% in assay [3]; -0.07% in assay [4]; -0.56% in [5]; 3.71% in assay [6]. For the same molecule, the inhibition was 4.53% in assay [7]; 0.33% in assay [8]; 2.88% in assay [9]; 0.27% in assay [10]; -0.32% in [11]; -0.16% in [12]. The inhibition in assay [13] was 0.01%; in assay [14] it was 1.24%; in assay [15], -2.93%; in [16], 1.78%; in assay [17] it was 4.14%; in assay [18], -1.23%. Besides, the inhibition in assay [19] is 0.19%; in assay [20], -0.4%.
In the case of `Clc1ccc(-c2nn3ncccc3c2-c2ccnc(Nc3ccccc3)n2)cc1`, the inhibition in [1] is -0.24%; in assay [2], 1.9%; in assay [3], 6.65%; in assay [4], 0.42%; in assay [5] it was -0.09%; in assay [6], 22.4%. Also, the inhibition in assay [7] is 32.1%; in [8] it was 1.31%; in assay [9] it was 0.37%; in assay [10], -2.23%; in assay [11], 8.43%; in assay [12], 0.1%. Moreover, the inhibition in assay [13] was 1.26%; in assay [14], 2.47%; in [15], 1.1%; in assay [16], 0.8%; in [17] it was 3.07%; in assay [18], 0.53%. The inhibition in [19] came out at 1.38%; in assay [20], 0.74%.
For `NS(=O)(=O)c1ccc(Nc2ncc(-c3ccccc3)o2)cc1`, the inhibition in [1] was 4.56%; in assay [2], 1.31%; in [3], 1.65%; in [4], 1.62%; in assay [5], 1.99%; in assay [6], 2.89%. Further, the inhibition in assay [7] was 2.39%; in assay [8], 3.62%; in [9] it was 12.9%; in assay [10], 4.38%; in [11], 12.2%; in assay [12] it was 2.7%. Besides, the inhibition in assay [13] is 10.9%; in [14], 1.52%; in assay [15], 0.94%; in [16], 4.26%; in [17], 21.3%; in assay [18], 3.92%. In addition, the inhibition in [19] turned out to be 18.9%; in [20], 2.35%.
As for `CCn1c(-c2nonc2N)nc2cnc(Oc3cccc(NC(=O)c4ccc(N(C)C)cc4)c3)cc21`, the inhibition was found to be 0.59% in [1]; 0.41% in assay [2]; 0.72% in [3]; 1.12% in assay [4]; 0.16% in assay [5]; 2.53% in [6]. In addition, the inhibition is 2.85% in assay [7]; 2.53% in assay [8]; 10.8% in assay [9]; 2.76% in [10]; 12.2% in [11]; 0.81% in assay [12]. Also, the inhibition in assay [13] is 3.87%; in [14] it was 8.41%; in assay [15] it was 44.2%; in assay [16] it was 2.31%; in [17], 11.5%; in assay [18] it was 3.41%. Further, the inhibition in assay [19] was 27.8%; in [20] it was 0.56%.
As for `N#Cc1c(NC(=O)CN2CCOCC2)sc2c1CCCC2`, the inhibition in [1] came to 5.97%; in assay [2], 2.25%; in [3], 1.22%; in assay [4], 2.32%; in [5], 2%; in [6], 3.68%. Also, the inhibition in assay [7] amounted to 5.44%; in assay [8], 4.32%; in assay [9], 6.04%; in [10] it was 4.14%; in assay [11], 5.29%; in [12] it was 1.24%. Besides, the inhibition in [13] was 1.29%; in assay [14], 3.07%; in assay [15] it was 1.6%; in assay [16] it was 3.42%; in [17] it was 6.68%; in assay [18] it was 1.2%. In addition, the inhibition in assay [19] worked out at 6.58%; in assay [20], 1.3%.
Regarding `COc1ccc(-c2oc3ncnc(N)c3c2-c2ccc(NC(=O)Nc3cc(C(F)(F)F)ccc3F)cc2)cc1`, the inhibition came out at 4.78% in assay [1]; 1.65% in assay [2]; 6.21% in [3]; 2.26% in assay [4]; 2.83% in [5]; 4.08% in [6]. Also, the inhibition came out at 16.3% in assay [7]; 3.02% in assay [8]; 6.8% in assay [9]; 0.75% in [10]; 5.58% in [11]; 1.52% in assay [12]. For the same molecule, the inhibition was 5.32% in assay [13]; 4.39% in assay [14]; -9.28% in assay [15]; 9.84% in assay [16]; 46.6% in assay [17]; 9.42% in [18]. Also, the inhibition worked out at 56.3% in assay [19] and 0.01% in [20].

As usually defined, the inhibition is the drop in the measured response relative to a control, in per cent.

The values are drawn from ChEMBL document CHEMBL1961873, “Compounds: GSK PKIS; Assays: Nanosyn kinase panel” (2012).
